GPR151 ag: activators of human GPR151, primary screen, cell-based, PathHunter beta-arrestin, luminescence; activation, % at 11.2 µM; G-protein coupled receptor 151 (Homo sapiens), Q8TDV0; 1% of 650,000 active; PathHunter beta-arrestin GPR151 cells; in the data active = activation above about 4.9%;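 note: 0% = median of compound wells and 100% = cells with positive control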
FBW7 act: FBW7 E3 ligase activators, primary screen, biochemical, AlphaScreen, human; F-box/WD repeat-containing protein 7 (Homo sapiens), Q969H0; AlphaScreen FBW7–phospho-cyclin E peptide binding, activator screen; normalized activity (activation), % at 26.1 µM; 0.13% of 650,000 active; AID 1259310, 2017; in the data active = normalized activity above about 1.9%;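 note: purified mutant Fbw7 with reduced substrate affinity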
Target sequence (Q969H0 whole entry, looked up): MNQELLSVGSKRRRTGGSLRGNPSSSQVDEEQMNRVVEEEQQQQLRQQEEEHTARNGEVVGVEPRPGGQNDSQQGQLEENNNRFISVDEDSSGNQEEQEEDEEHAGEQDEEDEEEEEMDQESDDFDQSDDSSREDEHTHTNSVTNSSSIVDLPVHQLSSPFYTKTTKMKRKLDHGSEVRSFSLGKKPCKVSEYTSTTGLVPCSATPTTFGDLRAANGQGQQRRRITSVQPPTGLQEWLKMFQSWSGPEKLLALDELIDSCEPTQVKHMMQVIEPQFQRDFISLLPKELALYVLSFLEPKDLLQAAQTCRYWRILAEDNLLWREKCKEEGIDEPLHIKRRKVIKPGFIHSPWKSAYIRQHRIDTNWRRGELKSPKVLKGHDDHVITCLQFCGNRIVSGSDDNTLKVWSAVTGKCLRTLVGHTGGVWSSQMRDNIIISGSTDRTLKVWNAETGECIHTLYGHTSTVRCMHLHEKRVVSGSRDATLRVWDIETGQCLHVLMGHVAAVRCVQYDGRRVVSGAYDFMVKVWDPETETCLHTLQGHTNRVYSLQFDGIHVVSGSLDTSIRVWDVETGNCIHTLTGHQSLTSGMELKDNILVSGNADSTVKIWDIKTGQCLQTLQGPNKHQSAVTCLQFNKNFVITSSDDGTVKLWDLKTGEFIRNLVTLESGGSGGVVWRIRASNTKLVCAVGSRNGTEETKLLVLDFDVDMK
TEAD-YAP block: TEAD-YAP interaction inhibition, primary screen, TEAD-YAP interaction inhibitor project, luminescence, HEK-TIYL cells | TEAD-Gal4/YAP UAS-luciferase luminescence | inhibition, % at 9.12 µM | 1.4% of 640,000 active | AID 1259422, 2018; in the data active = inhibition above about 32%;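 note: 0% = median of test compound wells and 100% = reference inhibitor wells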
MITF inh: MITF inhibitors, primary screen, biochemical, AlphaScreen, human | Microphthalmia-associated transcription factor (Homo sapiens), O75030 | AlphaScreen MITF homodimerization, bead proximity signal | inhibition, % at 2.6 µM | 0.91% of 650,000 active; in the data active = inhibition above about 50%;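 note: 0% = vehicle wells with protein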
MITF inh conf: MITF inhibitors, retest of hits, confirmation, biochemical, AlphaScreen, triplicate; 16% of 4,700 active; AID 1259372, 2018; shares compounds with MITF inh; inhibition, % at 2.6 µM; AlphaScreen MITF homodimerization, biotin/His-MITF beads;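 active = inhibition above a cutoff derived from the DMSO control wells, cut at about 28% in these data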;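 note: 0% = MITF dimer wells with DMSO only; inhibitors lower the bead chemiluminescence by keeping MITF from dimerizing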
AlphaScreen intf2: AlphaScreen optical interference compounds, counter-screen for MITF inhibitor project, biochemical, triplicate. 7.6% of 4,700 active. LysRS AlphaScreen counterscreen, signal interference. inhibition, % at 2.6 µM. shares compounds with MITF inh;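 active = inhibition above a cutoff derived from the DMSO control wells, cut at about 30% in these data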
The depositor's hits bear a star. In the library only some 3.5% were active in any assay of this set; here they are far more common.

Results for N#Cc1ccc(CSCC(=O)NN=C2CCCC2)cc1 ?
GPR151 ag: 1.4; FBW7 act: 0.2; TEAD-YAP block: -0.3; MITF inh: 51.4*; MITF inh conf: -8.7; AlphaScreen intf2: -0.8

How did Cn1c(SCC(N)=O)nnc1-c1cccc([N+](=O)[O-])c1 do in these assays?
GPR151 ag: -1.3; FBW7 act: 0.0; TEAD-YAP block: -8.0; MITF inh: -10.1

How did Clc1cc(Br)ccc1OCCCCn1ccnc1 do in these assays?
GPR151 ag: 0.0; FBW7 act: 0.1; TEAD-YAP block: -8.3; MITF inh: 74.2*; MITF inh conf: 2.3; AlphaScreen intf2: 6.0

What do the screens show for `O=C1CCC(CCNCc2ccc(F)cc2)N1CC1(c2ccccc2)CCOCC1` (centres undefined)?
GPR151 ag: -1.0; FBW7 act: -0.1; TEAD-YAP block: -0.2; MITF inh: 50.7*; MITF inh conf: -2.8; AlphaScreen intf2: 1.8

What do the screens show for `CCNc1cc(NCCNC(=O)c2c(F)cccc2Cl)nc(C)n1`?
GPR151 ag: 0.0; FBW7 act: 0.6; TEAD-YAP block: 12.6; MITF inh: 3.5

What do the screens show for `O=C(NNC(=O)c1nn(-c2ccc(Cl)cc2)cc1O)c1ccccc1F`?
GPR151 ag: 0.6; FBW7 act: -0.4; TEAD-YAP block: 15.5; MITF inh: 28.1

What do the screens show for `C=CCc1cc(C)ccc1OCCNC(C)C`?
GPR151 ag: -0.1; FBW7 act: 0.0; TEAD-YAP block: 10.3; MITF inh: 87.6*; MITF inh conf: -19.4; AlphaScreen intf2: -3.0

How did COCCn1c(SCC(=O)c2ccccc2F)nnc1-c1ccco1 do in these assays?
GPR151 ag: 0.2; FBW7 act: 0.0; TEAD-YAP block: -5.0; MITF inh: 5.0

What do the screens show for `CC1CC(C)CN(CC(=O)Nc2c3c(nc4ccccc24)CCC3)C1` (centres undefined)?
GPR151 ag: 0.9; FBW7 act: 0.0; TEAD-YAP block: -11.2; MITF inh: 73.8*; MITF inh conf: -7.5; AlphaScreen intf2: -5.8

Results for Clc1ccc(OCCOCCn2ccnc2)cc1Cl ?
GPR151 ag: 0.1; FBW7 act: -0.1; TEAD-YAP block: -7.9; MITF inh: 43.0

What do the screens show for `COc1cccc(CN2CCN(Cc3ccc(OC)c4ccccc34)CC2)c1OC`?
GPR151 ag: 1.7; FBW7 act: -0.1; TEAD-YAP block: -3.4; MITF inh: 69.7*; MITF inh conf: 6.5; AlphaScreen intf2: 13.1

How did CN(C)c1ccc(C(=O)n2nnc3ccccc32)cc1 do in these assays?
GPR151 ag: -0.1; FBW7 act: -0.2; TEAD-YAP block: 0.3; MITF inh: 61.1*; MITF inh conf: 1.6; AlphaScreen intf2: 8.5

How did O=C(CN1CCN(c2ccccc2F)CC1)N1CCCc2ccccc21 do in these assays?
GPR151 ag: 2.1; FBW7 act: -0.1; TEAD-YAP block: 7.1; MITF inh: 52.5*; MITF inh conf: 9.4; AlphaScreen intf2: 21.8

Results for Cc1ncc(CN2CCC(C(=O)Nc3ccc(-n4cccn4)cc3)CC2)s1 ?
GPR151 ag: -0.6; FBW7 act: 0.5; TEAD-YAP block: -6.9; MITF inh: 15.0

What do the screens show for `COCCNCC(=O)Nc1ccc(N2CCCCC2)cc1`?
GPR151 ag: 0.3; FBW7 act: 0.0; TEAD-YAP block: 3.4; MITF inh: 60.9*; MITF inh conf: -13.6; AlphaScreen intf2: -5.2

What do the screens show for `CC(C)CC(c1nnnn1CC1CCCO1)N1CCN(c2cccc(Cl)c2)CC1` (centres undefined)?
GPR151 ag: 0.3; FBW7 act: 0.2; TEAD-YAP block: 1.9; MITF inh: 84.3*; MITF inh conf: 2.5; AlphaScreen intf2: 8.8

How did COc1ccccc1Nc1c2c(nc3ncnn13)CCC2 do in these assays?
GPR151 ag: 0.0; FBW7 act: 0.1; TEAD-YAP block: -7.3; MITF inh: 1.2

How did O=C(Nc1ccc(Oc2ccccc2)cc1)c1cc2ccccc2oc1=O do in these assays?
GPR151 ag: -1.0; FBW7 act: 0.2; TEAD-YAP block: -7.8; MITF inh: 13.8

Results for Cc1cccc(CN2CCN(CCCc3ccccc3)CC2)c1 ?
GPR151 ag: -1.8; FBW7 act: 0.0; TEAD-YAP block: 2.6; MITF inh: 68.9*; MITF inh conf: -3.0; AlphaScreen intf2: 2.0

How did COC1(OC)N=C(N)C2(C#N)C(c3ccc(C)cc3)C12C#N (centres undefined) do in these assays?
GPR151 ag: -0.1; FBW7 act: -0.1; TEAD-YAP block: 5.5; MITF inh: 55.0*; MITF inh conf: -2.3; AlphaScreen intf2: 5.5

How did CC(C)n1cnc2c(N)nc(-c3cccc(N)c3)nc21 do in these assays?
GPR151 ag: 1.4; FBW7 act: 0.1; TEAD-YAP block: 2.5; MITF inh: 13.2

Results for O=C(Nc1ccc2oc(-c3cccc(I)c3)nc2c1)c1ccc(-c2cccc([N+](=O)[O-])c2)o1 ?
GPR151 ag: -1.1; FBW7 act: 0.3; TEAD-YAP block: 2.4; MITF inh: -6.4

How did COc1cccc(CN2CCN(Cc3ccc(OC)c(OC)c3OC)CC2)c1OC do in these assays?
GPR151 ag: 0.2; FBW7 act: -0.1; TEAD-YAP block: -2.4; MITF inh: 76.7*; MITF inh conf: 11.0; AlphaScreen intf2: 13.9

What do the screens show for `Cc1ccccc1C(=O)N(CC(=O)Nc1sc(C)c(C)c1C(N)=O)C1CCCCC1`?
GPR151 ag: 0.2; FBW7 act: -0.1; TEAD-YAP block: 12.1; MITF inh: 6.8

How did CCN1CCN(CCOc2cccc(Oc3ccccc3)c2)CC1 do in these assays?
GPR151 ag: 1.0; FBW7 act: -0.1; TEAD-YAP block: -0.4; MITF inh: 73.7*; MITF inh conf: 6.6; AlphaScreen intf2: 10.5

Results for O=C(Nc1nnc(-c2ccc(Cl)cc2Cl)s1)c1ccccc1Br ?
GPR151 ag: 1.3; FBW7 act: -0.1; TEAD-YAP block: -7.3; MITF inh: 0.7

Results for COCCCN1C(=O)/C(=C/c2ccc(C)cc2)SC1=S ?
GPR151 ag: 0.1; FBW7 act: 1.0; TEAD-YAP block: 5.5; MITF inh: 9.9

What do the screens show for `CN1CCC(N(C)CC(O)COCc2ccccc2Cl)CC1` (centres undefined)?
GPR151 ag: 3.4; FBW7 act: 0.1; TEAD-YAP block: -1.1; MITF inh: 86.8*; MITF inh conf: 8.3; AlphaScreen intf2: 15.0

How did c1ccc(CN2CCCC2c2nc(-c3ccncc3)n[nH]2)nc1 (centres undefined) do in these assays?
GPR151 ag: 0.3; FBW7 act: -1.4; TEAD-YAP block: -6.1; MITF inh: 101.3*; MITF inh conf: 92.3*; AlphaScreen intf2: 100.3*

How did COc1ccc(-n2nc(C(=O)NCC(=O)Nc3ccc(F)cc3)c3ccccc3c2=O)cc1OC do in these assays?
GPR151 ag: 1.2; FBW7 act: -0.1; TEAD-YAP block: 16.5; MITF inh: -7.9

How did COc1ccccc1N1CCN(C(=S)NCCN(C)C)CC1 do in these assays?
GPR151 ag: -0.3; FBW7 act: -0.2; TEAD-YAP block: -4.8; MITF inh: 76.8*; MITF inh conf: 1.0; AlphaScreen intf2: 1.4

High-throughput results deposited in PubChem BioAssay by The Scripps Research Institute Molecular Screening Center.
